SKOV3 invasion: blocks SKOV3ip1 adhesion and invasion in omental model; 0.1% of 46,000 active; Potency, µM (highest dose often 45.8 µM), for inactives: at the highest dose activity change, negative = inhibition, most hits filed as inhibitors; SKOV3ip1-GFP adhesion/invasion on 3D omental model, fluorescence;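 also: potency is read from the fitted curve at half-maximal effect; plate controls were DMSO wells for no effect and tomatine positive control wells for full effect; nearly all actives have a fitted effect of over 65% in size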
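A 3D layer of primary human omental fibroblasts, mesothelial cells, fibronectin and collagen I, grown 48 hr, received SKOV3ip1-GFP cells in serum-free medium plus compounds at 0.36-46 umol/L. After 2 hr RT and 16 hr 37 C, fixed adherent GFP cells were counted; normalized to DMSO and tomatine.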
FH mod: Identification of activators of human fumarate hydratase by quantitative high-throughput screening; Fumarate hydratase, mitochondrial (Homo sapiens), P07954; FH coupled MDH/diaphorase resazurin fluorescence, 15 min; Potency, µM (highest dose often 79.9 µM), inactives show top-dose activity change, negative = inhibition, usual class: inhibitors; 0.22% of 54,000 active; AID 1347055, 2019; also: potency is read from the fitted curve at half-maximal effect; % is scaled to controls: 0 for no effect and ±100 for the full control effect; the screen sought activators but most active calls are inhibition curves; nearly all actives have a fitted effect of over 45% in size
NTMT1 inh: NTMT1 methyltransferase inhibition; Q9BV86; NTMT1 MTase-Glo SAH luminescence, purified enzyme; Potency, µM (titrated, usually from 114 µM), for the others: top-dose activity change, negative = inhibition, actives largely listed as inhibitors; 2.5% of 59,000 active; AID 1645870;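 also: potency is read from the fitted curve at half-maximal effect; plate controls were DMSO vehicle for no effect and no enzyme for full effect; nearly all actives have a fitted effect of over 65% in size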
Target sequence (Q9BV86 whole entry, looked up): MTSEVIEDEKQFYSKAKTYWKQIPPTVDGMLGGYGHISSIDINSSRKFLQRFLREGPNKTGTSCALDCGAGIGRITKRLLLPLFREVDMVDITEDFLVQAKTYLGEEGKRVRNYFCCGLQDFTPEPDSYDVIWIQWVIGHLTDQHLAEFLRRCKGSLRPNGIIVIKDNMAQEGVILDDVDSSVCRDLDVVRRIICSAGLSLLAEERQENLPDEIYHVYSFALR
DYRK1A inh-1: inhibitors of human DYRK1A kinase | shares compounds with NTMT1 inh | recombinant DYRK1A, Kinase-Glo ATP depletion luminescence | Potency, µM (doses to about 76.9 µM), for the others: at the top dose activity change, negative = inhibition, usual class: inhibitors | 80% of 100 active | AID 2705
CLK4 inh-1: inhibits human CLK4 kinase in Kinase-Glo confirmation. shares compounds with NTMT1 inh. recombinant Clk4, Kinase-Glo ATP luminescence, 4.5 h. Potency, µM (series often up to 76.9 µM), inactives show at the top dose activity, negative = inhibition, hits mostly inhibitors. 90% of 90 active. AID 493204
CLK4 inh-2: CLK4 kinase inhibition, SAR round 2; shares compounds with NTMT1 inh; Reaction Biology kinase assay, 10 uM ATP; Potency, µM, actives largely listed as inhibitors; 100% of 65 active; AID 504421; calls by dose curve
DYRK1A inh-2: DYRK1A kinase inhibition; Potency, µM, most hits filed as inhibitors; Reaction Biology kinase assay, 10 uM ATP; shares compounds with NTMT1 inh; 90% of 65 active;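 active = compounds that showed inhibition of Dyrk1a and received a fitted potency; inactive = compounds that showed no inhibition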
CLK2 inh: CLK2 kinase inhibition | shares compounds with NTMT1 inh | Reaction Biology kinase assay, 10 uM ATP | Potency, µM, hits mostly inhibitors | 90% of 65 active;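 active = compound that inhibits Clk2 kinase in the dose series, with an IC50 potency reported; inactive = no inhibition seen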
CLK3 inh: inhibitors of human CLK3 kinase; recombinant CLK3 kinase assay, 10 uM ATP; Potency, µM, usual class: inhibitors; shares compounds with NTMT1 inh; AID 504428; 40% of 65 active;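 active = compounds that inhibited Clk3 enough in the ten-dose series to give a half-maximal potency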
DYRK1B RBC: inhibitors of human Dyrk1b kinase. shares compounds with NTMT1 inh. Recombinant Dyrk1b kinase assay, 10 uM ATP. Potency, µM, most hits filed as inhibitors. 80% of 65 active. AID 504429;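 active = compounds whose dose response shows an inhibitor phenotype against the kinase Dyrk1b; inactive = compounds showing no inhibitor phenotype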
CLK1 inh: CLK1 kinase inhibition | shares compounds with NTMT1 inh | Potency, µM, hits mostly inhibitors | AID 504430 | recombinant Clk1 kinase assay, 10 uM ATP | 90% of 65 active;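 active = compounds that block the splicing kinase Clk1 enough to give a fitted half-inhibition concentration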
NNMT counter: human NNMT inhibition, NTMT1 counter-screen; shares compounds with NTMT1 inh; NNMT MTase-Glo luminescence, SAH detection; Potency, µM (series often up to 57.1 µM), inactives show at the highest dose activity, negative = inhibition, actives largely listed as inhibitors; 10% of 120 active; AID 1645878
Target sequence (P40261 whole entry, looked up): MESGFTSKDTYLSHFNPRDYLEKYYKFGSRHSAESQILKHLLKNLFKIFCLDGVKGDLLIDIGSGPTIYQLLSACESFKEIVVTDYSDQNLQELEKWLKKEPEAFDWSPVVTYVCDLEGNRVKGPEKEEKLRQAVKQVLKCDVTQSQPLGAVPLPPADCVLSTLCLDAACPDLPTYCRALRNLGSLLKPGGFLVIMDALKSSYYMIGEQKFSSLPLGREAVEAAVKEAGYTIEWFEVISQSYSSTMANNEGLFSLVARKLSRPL
Active calls of the source: *; i = inactive; u = inconclusive; x = not tested or not shown; [ ] = dose if it differs, or a comment. Most compounds without a hit are left out; they make up all but 3.9% or so of the library. Unless noted, calls follow the shape of the dose curve; as a rule, active = well fitted curve in the direction sought with a large enough effect; inconclusive = small, poorly fitted or top-dose-only effect, or another doubt; inactive = no such curve, though single readings can be large; an effect the other way counts as inactive or inconclusive.

SMILES | SKOV3 invasion | FH mod | NTMT1 inh | DYRK1A inh-1 | others
O=C(/C=C/c1ccc(Cl)cc1)N1CCC2(CC1)CN(Cc1ccc(Cl)c(Cl)c1)C(=O)O2 | x | x | 11% | x
c1nc(NCc2ccc3c(c2)OCO3)c2cc(-c3ccc4c(c3)OCCO4)ccc2n1 | x | x | -2% | x
COc1cccc(Nc2ncc3nc(-c4cn(C)c5ccccc45)c(=O)n(CCC#N)c3n2)c1 | x | x | x | x | CLK4 inh-1=u
c1nc(NCCc2cnc[nH]2)c2ccc(-c3ccc4c(c3)OCO4)cc2n1 | x | x | -18% | 23µM*
CN1CCCC1CCNc1ncnc2ccc(-c3ccc4c(c3)OCO4)cc12 (configuration not stated) | x | x | -29%[57.5 µM] | 4.1µM* | CLK4 inh-2=7.1*;DYRK1A inh-2=5.6µM*;CLK2 inh=8.6µM*;CLK3 inh=i;DYRK1B RBC=8.2µM*;CLK1 inh=5.2µM*
CN(C)CCNc1ncnc2ccc(-c3ccc4c(c3)OCO4)cc12 | x | x | u | 1.6µM* | CLK4 inh-2=1.9*;DYRK1A inh-2=1.4µM*;CLK2 inh=15µM*;CLK3 inh=i;DYRK1B RBC=7.3µM*;CLK1 inh=4.2µM*
COc1ccc(CCC(=O)c2c(O)cc(O[C@@H]3O[C@H](CO)[C@@H](O)[C@H](O)[C@@H]3O[C@@H]3O[C@@H](C)[C@H](O)[C@@H](O)[C@@H]3O)cc2O)cc1O | -2% | 3%[53.3 µM] | 1%[57.5 µM] | x
COc1cccc(Nc2ncc3ncc(=O)n(C)c3n2)c1 | x | x | x | x | CLK4 inh-1=0.92µM*
CCN1CCN(Cc2ccc(Nc3ncc(F)c(-c4cc(F)c5nc(C)n(C(C)C)c5c4)n3)nc2)CC1 | x | -2% | 10µM* | x | NNMT counter=u
C=Cc1cc2oc(-c3ccc(O)c(F)c3)nc2cc1O | x | u | 28µM* | x | NNMT counter=u
COc1cc2c(NC3CCN(C(C)C)CC3)nc(C3CCCCC3)nc2cc1OCCCN1CCCC1 | 12µM* | -16% | u | x | NNMT counter=u
c1nc(NCC2CCCC2)c2cc(-c3ccc4c(c3)OCO4)ccc2n1 | x | x | u | 0.065µM*
Cc1cc(CNc2ncnc3ccc(-c4ccc5c(c4)OCO5)cc23)c(C)o1 | x | x | u | 0.37µM* | CLK4 inh-2=0.44*;DYRK1A inh-2=0.58µM*;CLK2 inh=15µM*;CLK3 inh=i;DYRK1B RBC=4.9µM*;CLK1 inh=0.86µM*

Bioassay records: PubChem, National Center for Advancing Translational Sciences (NCATS)
